# Laboratory results: PubChem BioAssay AID2284155 (EPA ToxCast)
# Activity calls are given as the source filed them. How the source made its calls: active means hit-call score of the fitted dose curve at least 0.9, where 1 is the maximum; inactive means score below 0.9.
# Molecular target: human Muscarinic Acetylcholine Receptor M4 Antagonism, conducted at France lab site, CHRM4 (gene 1132) (UniProt P08173)
# Assay: ERF_FR_GPCR_hCHRM4: Eurofins (ERF) G Protein-Coupled Receptor (GPCR) Radioligand Binding LeadHunter Assay for human Muscarinic Acetylcholine Receptor M4 Antagonism, conducted at France lab site
# Experimental: ERF_FR_GPCR_hCHRM4 is a biochemical, single-readout assay that uses extracted gene-proteins in a cell-free assay. Measurements were taken 1 hour after chemical dosing in a 96-well plate. See M4 Human Acetylcholine (Muscarinic) GPCR Binding (Antagonist Radioligand) Assay, Cerep.ERF_FR_GPCR_hCHRM4 is an assay component calculated from the ERF_FR_GPCR_hCHRM4 assay. It is designed to measure radioligand binding using a type of binding reporter as detected by scintillation counting with radiometry technology.Data from the assay component ERF_FR_GPCR_hCHRM4 was analyzed at the assay endpoint, ERF_FR_GPCR_hCHRM4, in the positive analysis fitting direction relative to DMSO as the negative control and baseline of activity. Using a type of binding reporter, loss-of-signal activity can be used to understand changes in binding as they relate to gene CHRM4. To generalize the intended target to other relatable targets, this assay endpoint is annotated to the gpcr intended target family, where the subfamily is acetylcholine (Muscarinic).
# Human cells are incubated for 60 minutes at room temprature with [3H]4-DAMP ligand (0.2 nM) and 4-Damp methiodide as control inhibitor.Test Sample Requirements: Minimum for 1) Screen: 60 ul of 10 mM stock -OR- 1 mg (pre-weighed) for 10 uM final testing. 2) Dose Response: 90 ul of 10 mM stock -OR- 1 mg (pre-weighed) for a top concentration at 10 uM.
# Sequence of human Muscarinic Acetylcholine Receptor M4 Antagonism, conducted at France lab site, CHRM4 (gene 1132) (P08173 whole entry, looked up): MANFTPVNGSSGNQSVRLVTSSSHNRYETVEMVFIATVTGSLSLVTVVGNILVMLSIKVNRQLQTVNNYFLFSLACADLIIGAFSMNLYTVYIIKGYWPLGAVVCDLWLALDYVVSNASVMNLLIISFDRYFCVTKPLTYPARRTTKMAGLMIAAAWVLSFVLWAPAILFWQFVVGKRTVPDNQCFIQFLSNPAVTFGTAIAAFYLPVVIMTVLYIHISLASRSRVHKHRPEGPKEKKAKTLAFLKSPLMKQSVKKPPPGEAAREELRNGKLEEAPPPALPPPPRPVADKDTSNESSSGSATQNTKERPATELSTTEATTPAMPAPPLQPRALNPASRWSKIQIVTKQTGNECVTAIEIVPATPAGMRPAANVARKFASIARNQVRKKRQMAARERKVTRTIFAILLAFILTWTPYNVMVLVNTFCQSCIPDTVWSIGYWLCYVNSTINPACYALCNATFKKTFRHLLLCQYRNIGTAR
row,Structure (SMILES),AC50
1,O=C(/C=C/c1ccc(O)cc1)CC(=O)/C=C/c1ccc(O)cc1,9.09 µM (active)
